Test results as given in PubChem BioAssay (Tox21).
Inconclusive results are not listed. Calls of active or inactive are those of the source. Unless noted, calls follow the shape of the dose curve; as a rule, active = well fitted curve in the direction sought with a large enough effect in the repeat runs; inconclusive = weak or mixed curves; inactive = no such curve, though single readings can be large; an effect the other way counts as inactive or inconclusive.

Key:
[1] = qHTS assay to identify aromatase inhibitors - cell viability counter screen (AID 743084);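 also: cells stimulated with testosterone during compound exposure; nearly all actives have a fitted effect of over 55% in size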
[2] = biological target: Aryl hydrocarbon receptor (Homo sapiens) (UniProt P35869); experiment: qHTS assay to identify small molecule that activate the aryl hydrocarbon receptor (AhR) signaling pathway (AID 743085);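 also: HG2L7.5c1 human HepG2 liver cells with stably integrated DRE-driven firefly reporter; series mostly up to about 70 µM; nearly all actives have a fitted effect of over 15% in size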
Chain of Aryl hydrocarbon receptor (Homo sapiens) (P35869 whole entry, looked up): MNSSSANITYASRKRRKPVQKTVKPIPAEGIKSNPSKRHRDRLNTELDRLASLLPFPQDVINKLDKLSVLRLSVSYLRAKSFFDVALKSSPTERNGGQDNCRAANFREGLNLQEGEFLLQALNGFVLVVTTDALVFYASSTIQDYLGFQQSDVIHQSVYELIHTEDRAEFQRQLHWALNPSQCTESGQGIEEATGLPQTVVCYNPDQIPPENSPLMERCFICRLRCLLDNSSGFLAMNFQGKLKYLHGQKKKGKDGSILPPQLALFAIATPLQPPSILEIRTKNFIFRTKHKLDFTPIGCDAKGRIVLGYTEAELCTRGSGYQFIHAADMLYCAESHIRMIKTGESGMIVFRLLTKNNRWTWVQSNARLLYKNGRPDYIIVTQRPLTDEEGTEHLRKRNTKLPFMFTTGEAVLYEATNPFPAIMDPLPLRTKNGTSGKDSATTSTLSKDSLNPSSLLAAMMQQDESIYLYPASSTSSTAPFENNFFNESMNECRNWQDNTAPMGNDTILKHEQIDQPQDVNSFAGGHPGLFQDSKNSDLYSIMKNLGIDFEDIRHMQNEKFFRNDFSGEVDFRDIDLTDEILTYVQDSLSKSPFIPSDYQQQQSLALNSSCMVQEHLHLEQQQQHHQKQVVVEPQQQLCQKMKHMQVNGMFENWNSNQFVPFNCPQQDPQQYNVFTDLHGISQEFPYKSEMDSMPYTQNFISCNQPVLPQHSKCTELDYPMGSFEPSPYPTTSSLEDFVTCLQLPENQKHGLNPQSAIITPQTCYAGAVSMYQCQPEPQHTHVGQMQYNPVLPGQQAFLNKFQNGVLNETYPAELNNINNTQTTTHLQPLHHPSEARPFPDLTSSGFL
Outline: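 Steps: seed HepG2-AhR-luc cells; allow 5 h at 37C; pin-transfer test compound or vehicle; incubate 24 h at 37C; add viability dye (30 min, 37C) and read fluorescence; add luciferase substrate (30 min, RT) and read luminescence.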

[3] = qHTS assay to identify small molecule that activate the aryl hydrocarbon receptor (AhR) signaling pathway - cell viability counter screen (AID 743086);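 also: HepG2 liver cells carrying the AhR DRE luciferase reporter; series mostly up to about 70 µM; nearly all actives have a fitted effect of over 45% in size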
Outline: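 HepG2-AhR-luc (HG2L7.5c1) cells, 4000/well, were preincubated 5 h at 37C, exposed to compound in qHTS format for 24 hr at 37C, then given CellTiter-Fluor for 30 min; viability was read as fluorescence in the reporter wells.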

[4] = biological target: Peroxisome proliferator-activated receptor gamma (Homo sapiens) (UniProt P37231); experiment: qHTS assay to identify small molecule agonists of the peroxisome proliferator-activated receptor gamma (PPARg) signaling pathway (AID 743094; active = well fitted activation curve with a large enough effect in the signal ratio in the repeat runs, not every such curve was filed as active; the % refers to the signal ratio)
Chain of Peroxisome proliferator-activated receptor gamma (Homo sapiens) (P37231 whole entry, looked up): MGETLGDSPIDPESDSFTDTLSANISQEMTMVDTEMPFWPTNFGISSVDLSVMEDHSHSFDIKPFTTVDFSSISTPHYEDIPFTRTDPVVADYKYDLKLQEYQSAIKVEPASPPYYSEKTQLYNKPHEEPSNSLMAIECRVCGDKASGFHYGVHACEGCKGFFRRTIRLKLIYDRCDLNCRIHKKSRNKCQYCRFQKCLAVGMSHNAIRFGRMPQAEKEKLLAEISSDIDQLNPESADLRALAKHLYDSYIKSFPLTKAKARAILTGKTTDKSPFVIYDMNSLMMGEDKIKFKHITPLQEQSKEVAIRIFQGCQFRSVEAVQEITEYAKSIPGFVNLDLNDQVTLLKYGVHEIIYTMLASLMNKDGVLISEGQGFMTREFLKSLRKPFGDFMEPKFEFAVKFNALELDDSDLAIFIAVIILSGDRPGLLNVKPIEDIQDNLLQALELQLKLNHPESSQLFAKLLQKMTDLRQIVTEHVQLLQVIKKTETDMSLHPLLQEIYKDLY
Outline: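 Following 5 h plating at 37C, PPARg-bla HEK293H cells receive compound or DMSO for 17 h; fluorescence intensity is recorded after LiveBLAzer B/G loading for 1 h at room temperature.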

[5] = biological target: Peroxisome proliferator-activated receptor gamma (Homo sapiens) (UniProt P37231); experiment: qHTS assay to identify small molecule antagonists of the peroxisome proliferator-activated receptor gamma (PPARg) signaling pathway (AID 743191; calls by dose curve; also: series mostly up to about 63 µM; nearly all actives have a fitted effect of over 30% in size)
Outline: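 GeneBLAzer PPARg UAS-bla HEK293H cells carrying a UAS-driven beta-lactamase reporter were plated at 3000 cells/well, preincubated 5 h at 37C, then given compound for 17 h at 37C; LiveBLAzer B/G FRET substrate was read after 1 h at room temperature.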

[6] = qHTS assay to identify small molecule antagonists of the peroxisome proliferator-activated receptor gamma (PPARg) signaling pathway - cell viability counter screen (AID 743194); also: nearly all actives have a fitted effect of over 55% in size
Outline: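 PPARg-UAS-bla HEK293H cells were plated, rested 5 h at 37 C, then treated with compounds plus rosiglitazone (50 nM final) for 17 h at 37 C; viability was then read by CellTiter-Glo luminescence after 30 min at room temperature.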

[7] = qHTS assay for small molecule agonists of the antioxidant response element (ARE) signaling pathway (AID 743202; active = well fitted activation curve with a large enough effect in the signal ratio in the repeat runs, not every such curve was filed as active; the % refers to the signal ratio)
Outline: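 Read-out: LiveBLAzer B/G FRET substrate fluorescence after 2 h at room temperature, following 16 h compound treatment at 37 C of HepG2 cells carrying an ARE-driven beta-lactamase reporter.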

[8] = qHTS assay for small molecule agonists of the antioxidant response element (ARE) signaling pathway - cell viability counter screen (AID 743203; calls by dose curve; also: nearly all actives have a fitted effect of over 55% in size)
Outline: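 Compounds in DMSO were pinned onto ARE-bla HepG2 cells plated 5 hrs earlier at 2,000 cells/well. Sixteen hours later at 37C/5% CO2, CellTiter-Glo was added and luminescence measured after 30 min at room temperature.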

[9] = qHTS assay for small molecule activators of the heat shock response signaling pathway - cell viability counter screen (AID 743209); also: nearly all actives have a fitted effect of over 50% in size
Outline: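 Counter screen for cytotoxicity in HeLa HSE-bla reporter cells. Treatment was 5 h at 37 C; viability was detected by luminescent ATP assay (CellTiter-Glo) in the same wells as the beta-lactamase read.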

[10] = qHTS assay for small molecule activators of the heat shock response signaling pathway (AID 743210; active = well fitted activation curve with a large enough effect in the signal ratio in the repeat runs, with a control signal flat, not every such curve was filed as active; the % refers to the signal ratio; also: series mostly up to about 63 µM)
Outline: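 HSE-bla HeLa cells (beta-lactamase reporter under heat shock response elements) were exposed to compounds for 5 h at 37 C, then loaded with LiveBLAzer B/G FRET substrate for 2.5 h at room temperature before fluorescence reading.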

[11] = qHTS assay to identify small molecule agonists of the peroxisome proliferator-activated receptor delta (PPARd) signaling pathway - cell viability counter screen (AID 743211); also: nearly all actives have a fitted effect of over 55% in size
Outline: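 Viability of GeneBLAzer PPARd UAS-bla HEK293H cells was assessed after 17 h compound incubation at 37C, using CellTiter-Glo reagent added after the reporter read and luminescence recorded 30 min later.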

[12] = biological target: Peroxisome proliferator-activated receptor delta (Homo sapiens) (UniProt Q03181); experiment: qHTS assay to identify small molecule agonists of the peroxisome proliferator-activated receptor delta (PPARd) signaling pathway (AID 743212; calls by dose curve)
Chain of Peroxisome proliferator-activated receptor delta (Homo sapiens) (Q03181 whole entry, looked up): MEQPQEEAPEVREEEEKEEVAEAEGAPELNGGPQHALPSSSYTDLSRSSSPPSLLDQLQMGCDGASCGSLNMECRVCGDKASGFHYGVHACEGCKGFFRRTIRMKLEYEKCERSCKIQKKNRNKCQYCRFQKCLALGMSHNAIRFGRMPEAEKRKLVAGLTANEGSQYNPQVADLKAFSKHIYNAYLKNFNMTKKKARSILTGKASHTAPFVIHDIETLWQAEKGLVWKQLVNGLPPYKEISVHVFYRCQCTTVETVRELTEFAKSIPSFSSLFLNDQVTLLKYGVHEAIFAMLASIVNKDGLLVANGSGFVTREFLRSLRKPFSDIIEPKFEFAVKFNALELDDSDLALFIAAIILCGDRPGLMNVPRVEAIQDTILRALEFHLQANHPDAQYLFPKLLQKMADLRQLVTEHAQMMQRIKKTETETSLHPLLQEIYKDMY
Outline: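 GeneBLAzer PPARd UAS-bla HEK293H cells (beta-lactamase reporter under UAS control), plated and rested 5 h at 37 C, then exposed to compounds in DMSO at 37 C; LiveBLAzer B/G FRET substrate added, 2 h room temperature, fluorescence read.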

[13] = qHTS assay to identify small molecule antagonists of the peroxisome proliferator-activated receptor delta (PPARd) signaling pathway - cell viability counter screen (AID 743213); also: nearly all actives have a fitted effect of over 50% in size
Outline: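 Cytotoxicity counter screen: CellTiter-Glo luminescence read 30 min after addition, in the same wells as the reporter assay. There, PPARd UAS-bla HEK293H cells (3000/well) were treated 17 h at 37 C with compound and 300 nM L165041.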

[14] = qHTS assay to identify small molecule agonists of the farnesoid-X-receptor (FXR) signaling pathway - cell viability counter screen (AID 743218); also: nearly all actives have a fitted effect of over 45% in size
Outline: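 After 16 h at 37 C with test compounds, FXR-bla HEK 293T cells were given LiveBLAzer B/G substrate for 2 h at RT and then CellTiter-Glo; luminescence was taken after 30 min.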

[15] = qHTS assay to identify small molecule antagonists of the farnesoid-X-receptor (FXR) signaling pathway - cell viability counter screen (AID 743221; active = well fitted cell-killing curve with a large enough effect in the repeat runs, not every such curve was filed as active; also: nearly all actives have a fitted effect of over 50% in size)
Outline: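 Quantitative HTS of the Tox21 10K library run in parallel with the beta-lactamase reporter read. HEK 293T cells carrying a UAS-driven bla reporter got compound and 50 uM CDCA (final) for 16 h; ATP-based luminescence followed.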

[16] = biological target: Vitamin D3 receptor (Homo sapiens) (UniProt P11473); experiment: qHTS assay to identify small molecule agonists of the vitamin D receptor (VDR) signaling pathway (AID 743222; calls by dose curve)
Chain of Vitamin D3 receptor (Homo sapiens) (P11473 whole entry, looked up): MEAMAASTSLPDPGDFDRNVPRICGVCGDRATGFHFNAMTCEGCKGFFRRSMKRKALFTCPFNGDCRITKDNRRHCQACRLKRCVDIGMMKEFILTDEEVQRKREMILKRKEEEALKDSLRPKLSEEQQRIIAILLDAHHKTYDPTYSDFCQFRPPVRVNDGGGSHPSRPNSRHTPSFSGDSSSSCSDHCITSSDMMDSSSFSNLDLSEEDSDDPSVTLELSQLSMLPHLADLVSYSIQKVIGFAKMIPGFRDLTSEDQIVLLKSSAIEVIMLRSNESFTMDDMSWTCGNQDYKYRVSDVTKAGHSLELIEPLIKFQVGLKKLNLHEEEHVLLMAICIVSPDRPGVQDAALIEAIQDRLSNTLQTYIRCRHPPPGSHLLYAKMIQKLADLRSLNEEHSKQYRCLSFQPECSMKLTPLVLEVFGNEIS
Outline: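 VDR-bla cells were seeded, left 4 h, treated with compounds in DMSO for 16 h, incubated 2 h at RT with B/G FRET substrate, and read for fluorescence.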

[17] = biological target: Vitamin D3 receptor (Homo sapiens) (UniProt P11473); experiment: qHTS assay to identify small molecule antagonists of the vitamin D receptor (VDR) signaling pathway (AID 743223; active = well fitted inhibition curve with a large enough effect in the signal ratio in the repeat runs, not every such curve was filed as active; the % refers to the signal ratio)
Outline: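 Fluorescence from LiveBLAzer B/G FRET substrate, read after 2 h at room temperature, reflects beta-lactamase reporter activity in VDR-bla cells treated 16 h at 37C with compounds and agonist 1alpha,25-dihydroxyvitamin D3 (3 nM final).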

[18] = biological target: Peroxisome proliferator-activated receptor delta (Homo sapiens) (UniProt Q03181); experiment: qHTS assay to identify small molecule antagonists of the peroxisome proliferator-activated receptor delta (PPARd) signaling pathway (AID 743215; active = well fitted inhibition curve with a large enough effect in the signal ratio in the repeat runs, not every such curve was filed as active; the % refers to the signal ratio;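 also: cells stimulated with agonist L165041 at 300 nM final during compound exposure; series mostly up to about 62 µM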)
Outline: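 With L165041 present at 300 nM final, compounds were incubated 17 h at 37 C on PPARd UAS-bla HEK293H cells. A FRET-based beta-lactamase substrate was then applied for 2 h at room temperature and fluorescence intensity recorded.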

[19] = biological target: Bile acid receptor (Homo sapiens) (UniProt Q96RI1); experiment: qHTS assay to identify small molecule antagonists of the farnesoid-X-receptor (FXR) signaling pathway (AID 743217; active = well fitted inhibition curve with a large enough effect in the signal ratio in the repeat runs, not every such curve was filed as active; the % refers to the signal ratio)
Chain of Bile acid receptor (Homo sapiens) (Q96RI1 whole entry, looked up): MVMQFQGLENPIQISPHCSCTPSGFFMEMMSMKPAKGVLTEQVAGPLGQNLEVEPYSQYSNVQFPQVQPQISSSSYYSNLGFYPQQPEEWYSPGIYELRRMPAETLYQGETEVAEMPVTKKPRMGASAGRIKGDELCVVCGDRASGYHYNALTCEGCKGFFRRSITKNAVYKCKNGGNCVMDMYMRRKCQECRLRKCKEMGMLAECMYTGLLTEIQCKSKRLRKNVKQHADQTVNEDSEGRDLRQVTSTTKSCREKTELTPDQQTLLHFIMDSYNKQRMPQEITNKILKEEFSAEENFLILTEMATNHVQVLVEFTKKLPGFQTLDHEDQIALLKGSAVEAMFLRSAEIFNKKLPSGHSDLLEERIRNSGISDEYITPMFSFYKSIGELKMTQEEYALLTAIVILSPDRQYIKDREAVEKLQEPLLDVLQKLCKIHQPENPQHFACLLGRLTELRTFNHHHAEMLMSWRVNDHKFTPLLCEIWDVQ
Outline: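 In this cell-based antagonist screen, inhibition of CDCA-driven (50 uM final) UAS-beta-lactamase expression in HEK 293T cells was measured by FRET fluorescence following 16 h compound exposure at 37 °C.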

[20] = biological target: Bile acid receptor (Homo sapiens) (UniProt Q96RI1); experiment: qHTS assay to identify small molecule agonists of the farnesoid-X-receptor (FXR) signaling pathway (AID 743220; active = well fitted activation curve with a large enough effect in the signal ratio in the repeat runs, not every such curve was filed as active; the % refers to the signal ratio)
Outline: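 Beta-lactamase reporter under UAS control in GeneBLAzer FXR HEK 293T cells (5000/well) measured with LiveBLAzer FRET substrate after 2 h at room temperature. Compound exposure lasted 16 h at 37C.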
% is scaled to controls: 0 for no effect and ±100 for the full control effect.

O=c1cc(CO)occ1O
inactive: Potency [1] | Potency [2] | Potency [3] | outcome [4] | Potency [5] | outcome [6] | Potency [7] | Potency [8] | outcome [9] | outcome [10] | Potency [11] | outcome [12] | Potency [13] | Potency [14] | Potency [15] | outcome [16] | outcome [17]

N=C(N)c1ccccc1
inactive: Potency [1] | Potency [2] | Potency [3] | outcome [4] | Potency [5] | outcome [6] | Potency [7] | Potency [8] | outcome [9] | outcome [10] | Potency [11] | outcome [12] | Potency [13] | Potency [18] | Potency [15] | outcome [16]

CN(C)CCCNCCCN(C)C
inactive: Potency [1] | Potency [2] | Potency [3] | outcome [4] | Potency [5] | Potency [7] | Potency [8] | outcome [9] | outcome [10] | Potency [11] | Potency [13] | Potency [14] | Potency [15] | outcome [16] | outcome [17]

CCc1nccnc1CC
inactive: Potency [1] | Potency [2] | Potency [3] | outcome [4] | Potency [5] | outcome [6] | outcome [9] | outcome [10] | Potency [11] | outcome [12] | Potency [13] | Potency [18] | Potency [14] | Potency [15] | outcome [16] | outcome [17]

O=C1CC2CC1C1CCCC21 (stereo unspecified)
inactive: Potency [1] | Potency [2] | Potency [3] | outcome [4] | Potency [5] | outcome [6] | outcome [9] | outcome [10] | Potency [11] | outcome [12] | Potency [13] | outcome [19] | Potency [14] | outcome [20] | Potency [15]

O=C(O)CN(CCOCCOCCN(CC(=O)O)CC(=O)O)CC(=O)O
inactive: Potency [1] | Potency [2] | Potency [3] | outcome [4] | ratio activity, negative = inhibition [5] -4.72% [at 0.55 µM] | activity change, negative = cytotoxicity [6] 11.4% [at 0.55 µM] | activation [7] 8.1% [at 0.756 µM] | activity change, negative = cytotoxicity [9] -15.4% [at 0.55 µM] | activation [10] 0.198% [at 0.55 µM] | activity change, negative = cytotoxicity [11] 8.22% [at 0.55 µM] | activation [12] -2.28% [at 0.55 µM] | viability change, negative = cytotoxic [13] 5.18% [at 0.575 µM] | ratio activity, negative = inhibition [18] 6.3% [at 0.575 µM] | viability change, negative = cytotoxic [14] -1.35% [at 0.55 µM] | activity change, negative = cytotoxicity [15] -3.69% [at 0.55 µM] | activation [16] 6.34% [at 0.554 µM] | activity change, negative = inhibition [17] 2.94% [at 0.628 µM]

FC1(F)C(F)(F)C(F)(F)C2(F)C(F)(F)C(F)(F)C(F)(F)C(F)(F)C2(F)C1(F)F (stereo unspecified)
inactive: Potency [1] | Potency [2] | Potency [3] | outcome [4] | Potency [5] | outcome [6] | outcome [9] | outcome [10] | Potency [11] | outcome [12] | Potency [13] | Potency [18] | outcome [19] | Potency [14] | outcome [20] | Potency [15] | outcome [16]

CCn1nc(C(=O)O)c(=O)c2cc3c(cc21)OCO3
inactive: Potency [1] | Potency [2] | Potency [3] | outcome [4] | Potency [5] | outcome [6] | Potency [7] | outcome [9] | outcome [10] | Potency [11] | outcome [12] | Potency [13] | Potency [15] | outcome [16]

NC(=O)c1ccc([N+](=O)[O-])cc1
inactive: Potency [1] | Potency [2] | Potency [3] | outcome [4] | Potency [5] | outcome [6] | outcome [9] | Potency [11] | outcome [12] | Potency [13] | Potency [18] | Potency [14] | Potency [15] | outcome [16]
